uPA generation: blocks generation of uPA at the cell surface | Potency, µM (top dose mostly 38.3 µM), actives largely listed as inhibitors | cell surface uPA generation assay, qHTS | 330,000 compounds, 0.31% hits | AID 540303; active = well fitted inhibition curve with a large enough effect; inconclusive = small, poorly fitted or top-dose-only effect; inactive = no such curve, though single readings can be large or run the other way; tested in mouse RAW 264.7 cells; also: nearly all actives have a fitted effect of over 55% in size
IL2 activator: activators of IL-2; IL-2 activation reporter assay, cell-based qHTS; stimulated with anti-CD3/CD4/CD28 beads; in transgenic mouse T cells; activation, % (series mostly up to about 46 µM); 360,000 compounds, 0.065% hits; AID 652025; in the data active = activation above about 50%; inconclusive = mostly about 30% to 49%
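Quantitative HTS in unstimulated transgenic mouse T cells, with memory T cells as non-tolerant control and PMA/ionomycin as tolerance-bypass control. Compound pretreatment lasted 60 minutes before 18 h bead stimulation; EGFP/DsRed fluorescence read.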
p53 reactivator: re-activators of mutant p53; Potency, µM (top dose mostly 92.2 µM), most hits filed as activators; H1299 p53-A138V BP100-luciferase reporter, luminescence, 24 h; 320,000 compounds, 0.063% hits; AID 504706; also: nearly all actives have a fitted effect of over 45% in size
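H1299 (p53-null), stable ts p53-A138V + BP100-Luc; 1000 cells/well, Opti-MEM/10% FBS; cpd 4 pt, 1:5; 24 h, 37 deg C, 5% CO2; detection reagent 10 min RT; luminescence.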
BRCA1 expr up: BRCA1 expression activation; MCF7-BRCA1-FFLuc reporter, luminescence, 48 h; response scale: scaled: vehicle 0%, 10 µM genistein 100%; Potency, µM (top dose mostly 46.1 µM), most hits filed as activators; 380,000 compounds, 1.1% hits; AID 624202; also: nearly all actives have a fitted effect of over 80% in size
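MCF7-BRCA1-FFLuc cells, 2000/well in phenol-red-free MEM, attached 2 h then treated 48 h at 37 C. Luciferase luminescence read 15 min after reagent; normalized to genistein maximum activation (10microM) and DMSO, concentration-response fitted.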
TCR act: activators of T cell receptors; primary human leukocytes, anti-CD3, IL-2 HTRF, 48 h; Potency, µM (top dose mostly 9.22 µM), hits mostly activators; 330,000 tested, under 10 active; AID 504894
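Primary human leukocytes incubated 48 hr with anti-CD3 beads plus compound, without co-stimulation. Secreted IL-2 measured by HTRF (europium cryptate/d2 anti-IL-2 pair, 320 nm excitation, 665 nm emission).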
A number is an active result. Sampled rows, rich in hits. Any-hit rate of the full collection: about 1.4%. Unless noted, calls follow the shape of the dose curve; as a rule, active = well fitted curve in the direction sought with a large enough effect; inconclusive = small, poorly fitted or top-dose-only effect, or another doubt; inactive = no such curve, though single readings can be large; an effect the other way counts as inactive or inconclusive.

How did COc1cc(/C=C/C(=O)NCc2ccccn2)cc(OC)c1OC do in these assays?
uPA generation: inactive; IL2 activator: inactive; p53 reactivator: inactive; BRCA1 expr up: inactive; TCR act: inactive

How did O=[N+]([O-])c1ccc(Nc2ccc(F)cc2)nc1 do in these assays?
uPA generation: inactive; IL2 activator: inactive; p53 reactivator: inactive; BRCA1 expr up: inactive; TCR act: inactive

How did CCCCCn1c(C(C)NC(=O)c2ccccc2)nc2ccccc21 (centres undefined) do in these assays?
BRCA1 expr up: inactive

Results for N#C/C(=C\c1ccc(O)cc1)c1nc2ccccc2o1 ?
uPA generation: inactive; IL2 activator: 57.3; p53 reactivator: inactive; BRCA1 expr up: inconclusive; TCR act: inactive

How did COc1cccc(C(=O)Nc2ccc3c(cc2=O)[C@@H](NC(C)=O)CCc2cc(OC)c(OC)c(OC)c2-3)c1 do in these assays?
uPA generation: 10µM; IL2 activator: inactive; p53 reactivator: inactive; BRCA1 expr up: inactive; TCR act: inactive

What do the screens show for `CN(Cc1ccccn1)C(=O)c1cc(COc2ccc(F)cc2Cl)on1`?
IL2 activator: inactive; BRCA1 expr up: inactive

What do the screens show for `Cc1ccc(OCCSc2nc3ccccc3n2CC(=O)N2CCCCC2)c(C)c1`?
BRCA1 expr up: inactive

How did COc1ccc2cnn(-c3ccc(C)cc3)c(=O)c2c1OC do in these assays?
uPA generation: inactive; IL2 activator: inactive; p53 reactivator: inactive; BRCA1 expr up: 4.47µM; TCR act: inactive

Results for C/C(=N\OCc1ccc(C#N)cc1)c1ccc(S(=O)(=O)N(C)C)cc1 ?
uPA generation: inactive; IL2 activator: inactive; p53 reactivator: inactive; BRCA1 expr up: 7.1µM; TCR act: inactive

How did NC(=O)c1ccsc1NC(=O)c1ccc([N+](=O)[O-])o1 do in these assays?
uPA generation: 7.1µM; IL2 activator: inactive; p53 reactivator: inactive; BRCA1 expr up: inactive; TCR act: inactive

What do the screens show for `N/C(=N\OC(=O)c1cccc(Br)c1)c1ccncc1`?
uPA generation: inactive; IL2 activator: inactive; p53 reactivator: inactive; BRCA1 expr up: 14.1µM; TCR act: inactive

What do the screens show for `CCc1ccccc1NC(=O)c1ccc2[nH]c(C)c(C)c2c1`?
BRCA1 expr up: 8.9µM

Results for O=C(/C=C/Nc1ccccc1)c1ccc(Cl)cc1Cl ?
uPA generation: 10µM; IL2 activator: inactive; BRCA1 expr up: inconclusive; TCR act: inactive

Results for CC(=O)N1N=C(c2ccc(C)cc2)CC1c1cn(-c2ccccc2)nc1-c1cccs1 (centres undefined) ?
BRCA1 expr up: inactive

Results for CC1CCCN(C(=O)CNC(=O)c2cccs2)C1 (centres undefined) ?
uPA generation: inactive; IL2 activator: inactive; p53 reactivator: inconclusive; BRCA1 expr up: 10µM; TCR act: inactive

What do the screens show for `CCn1c(=O)c2cc(C(=O)NCCCOC)sc2c2ccccc21`?
uPA generation: 5.6µM; IL2 activator: inactive; p53 reactivator: inactive; BRCA1 expr up: inactive; TCR act: inactive

How did Clc1ccc(COn2nnc3ccccc32)c(Cl)c1 do in these assays?
uPA generation: inactive; IL2 activator: inactive; BRCA1 expr up: 5.6µM; TCR act: inactive

Results for CCOCCOC(=O)c1[nH]c2c(c1C)C(=O)CC(c1ccc(N(C)C)cc1)C2 (centres undefined) ?
uPA generation: 13µM; IL2 activator: inactive; p53 reactivator: inactive; BRCA1 expr up: inactive; TCR act: inactive

What do the screens show for `O=C(Nc1ccc(NC(=O)C2CC2)cc1)c1ccco1`?
uPA generation: inactive; IL2 activator: inactive; p53 reactivator: inconclusive; BRCA1 expr up: 3.16µM; TCR act: inactive

What do the screens show for `C/C=C/COC(=O)c1[nH]c2c(c1C)C(=O)CC(c1ccc(N(C)C)cc1)C2` (centres undefined)?
uPA generation: inconclusive; IL2 activator: inactive; p53 reactivator: inactive; BRCA1 expr up: inactive; TCR act: inactive

Results for O=C(NCc1ccco1)Nc1ccc(Br)cc1Cl ?
IL2 activator: inactive; p53 reactivator: inactive; BRCA1 expr up: 12.6µM

How did CCCN(CCC)CCCNC(=O)c1cc2c(=O)n(CC)c3ccccc3c2s1 do in these assays?
uPA generation: inactive; IL2 activator: inactive; p53 reactivator: inactive; BRCA1 expr up: inactive; TCR act: inactive

What do the screens show for `CC1CCCN(C(=O)COc2ccc3c(c2)OCO3)C1` (centres undefined)?
uPA generation: inactive; IL2 activator: inactive; p53 reactivator: inactive; BRCA1 expr up: inactive; TCR act: inactive

What do the screens show for `CN(CCc1ccccn1)C(=O)CCc1nnc(CCCc2ccccc2)o1`?
uPA generation: inactive; IL2 activator: inactive; p53 reactivator: inactive; BRCA1 expr up: 12.6µM; TCR act: inactive

What do the screens show for `Cc1ccc(NC(=O)c2cc(C)on2)cc1`?
IL2 activator: inactive; p53 reactivator: inconclusive; BRCA1 expr up: 5µM; TCR act: inactive

Results for COc1ccc(-c2nc(-c3ccccn3)no2)cc1 ?
uPA generation: 1.41µM; IL2 activator: inactive; p53 reactivator: inactive; BRCA1 expr up: inactive; TCR act: inactive

What do the screens show for `O=C(O)c1cccc(NC(=S)NC(=O)c2ccc(-c3ccc(Cl)cc3)o2)c1`?
uPA generation: inactive; IL2 activator: inactive; p53 reactivator: inconclusive; BRCA1 expr up: 11µM; TCR act: inactive

How did Fc1ccccc1CSc1nnc(-c2cccs2)o1 do in these assays?
uPA generation: inactive; IL2 activator: inactive; p53 reactivator: inconclusive; BRCA1 expr up: 4µM; TCR act: inactive

How did C/C(=N\NC(=O)c1ccco1)c1ccc(NC(=O)c2ccccc2)cc1 do in these assays?
uPA generation: inactive; IL2 activator: inactive; p53 reactivator: inactive; BRCA1 expr up: inactive; TCR act: inactive

Results for Cc1ccc(CNc2cc(C)nc3nc(-c4cccc(C)c4)nn23)cc1 ?
BRCA1 expr up: inactive

How did O=C(NC1CCCC1)c1ccc(Cl)c(S(=O)(=O)N2CCOCC2)c1 do in these assays?
uPA generation: inconclusive; IL2 activator: inactive; p53 reactivator: inactive; BRCA1 expr up: inactive; TCR act: inactive

What do the screens show for `COc1cccc(S(=O)(=O)N2CCN(c3nc(-c4cccs4)nc4ccccc34)CC2)c1`?
BRCA1 expr up: inactive

What do the screens show for `Cn1c(C(=O)Nc2cccc(Cl)c2)cc2c(=O)n(C)c3ccccc3c21`?
BRCA1 expr up: inactive

Results for CCOc1cc(/C=C(\C#N)C(=O)Nc2ccc(OC)cc2)ccc1OCc1cc(=O)n2nc(CC)sc2n1 ?
BRCA1 expr up: inactive

What do the screens show for `Cc1cccnc1NC(=S)NC(=O)c1cccs1`?
IL2 activator: inactive; p53 reactivator: inconclusive; BRCA1 expr up: inactive; TCR act: inactive

Results for O=c1cc(-c2ccc(O)cc2)oc2ccc3ccccc3c12 ?
uPA generation: 0.891µM; IL2 activator: inactive; p53 reactivator: inactive; BRCA1 expr up: inactive; TCR act: inactive

How did Cc1ccc(/C=N/NC(=O)C(O)c2ccccc2)o1 (centres undefined) do in these assays?
uPA generation: inactive; IL2 activator: inactive; p53 reactivator: inactive; BRCA1 expr up: inactive; TCR act: inactive

Bioassay records deposited in PubChem BioAssay by National Center for Advancing Translational Sciences (NCATS).
